The text below walks through data of article PMC4081100, “A DNA-binding-site landscape and regulatory network analysis for NAC transcription factors in Arabidopsis thaliana”.

What all share (assay): universal protein binding microarray (PBM); transcription factors of Arabidopsis thaliana; high values mean tight binding
What all share (details): protein: recombinant; tags: GST; chain copies: 2; dsDNA, one strand shown

One test has as its target T1, GST-ANAC092(1-176) (Arabidopsis thaliana, UniProt Q9FKA0 1-176).
T1 sequence: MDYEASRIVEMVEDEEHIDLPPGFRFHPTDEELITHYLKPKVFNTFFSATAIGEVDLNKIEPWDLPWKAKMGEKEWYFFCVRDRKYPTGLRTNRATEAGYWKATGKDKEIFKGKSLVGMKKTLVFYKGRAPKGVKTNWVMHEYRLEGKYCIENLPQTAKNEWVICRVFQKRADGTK
Summed up:
(§1)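 Cells were induced to make GST-tagged NAC-domain, full-length or DNA-binding-domain proteins, and zinc acetate was added for zinc-finger proteins. These proteins were purified on glutathione–Sepharose 4B, quantified by A280 or anti-GST western blot, and applied in duplicate at 200 to 500 nM final to custom all-10-mer Agilent 4 × 180K arrays that primer extension had made double-stranded. Binding is given as the normalised enrichment score (E-score) for scored gapped and ungapped 8-mers.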

The target in a further test is T2, GST-ANAC019 NAC domain (Arabidopsis thaliana, UniProt Q9C932 14-162).
T2 sequence: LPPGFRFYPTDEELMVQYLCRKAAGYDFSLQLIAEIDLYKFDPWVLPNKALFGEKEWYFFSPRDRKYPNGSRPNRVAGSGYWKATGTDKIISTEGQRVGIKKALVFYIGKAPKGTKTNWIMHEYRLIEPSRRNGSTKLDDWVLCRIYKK
Summed up:
as §1

In another test the target is T3, GST-ANAC055(1-171) (Arabidopsis thaliana, UniProt Q9LDY8 1-171).
T3 sequence: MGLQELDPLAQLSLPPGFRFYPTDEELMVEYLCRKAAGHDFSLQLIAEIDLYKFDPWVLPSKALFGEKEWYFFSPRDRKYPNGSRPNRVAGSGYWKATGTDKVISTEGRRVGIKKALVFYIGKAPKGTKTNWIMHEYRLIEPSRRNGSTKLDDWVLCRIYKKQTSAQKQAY
The gist of the method:
as §1

A further test has as its target T4, GST-ATAF1 NAC domain (Arabidopsis thaliana, UniProt Q39013 7-158).
T4 sequence: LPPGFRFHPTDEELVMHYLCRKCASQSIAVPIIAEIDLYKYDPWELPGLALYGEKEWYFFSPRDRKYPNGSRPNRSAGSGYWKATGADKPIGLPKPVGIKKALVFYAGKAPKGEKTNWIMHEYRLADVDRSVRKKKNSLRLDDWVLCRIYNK
Summed up:
as §1

In test [1] the target is T5, GST-ANAC092(1-285) full length (Arabidopsis thaliana, UniProt Q9FKA0 1-285).
T5 sequence: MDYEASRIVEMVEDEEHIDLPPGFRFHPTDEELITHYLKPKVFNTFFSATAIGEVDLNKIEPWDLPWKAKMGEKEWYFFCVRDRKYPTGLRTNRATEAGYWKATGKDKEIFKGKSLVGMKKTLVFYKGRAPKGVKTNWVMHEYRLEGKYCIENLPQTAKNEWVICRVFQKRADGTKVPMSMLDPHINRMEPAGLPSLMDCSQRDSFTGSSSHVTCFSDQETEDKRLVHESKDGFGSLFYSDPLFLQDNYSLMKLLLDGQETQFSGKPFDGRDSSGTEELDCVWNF
Summed up: as §1

Another test concerns the target T6, GST-NAP(1-166) (Arabidopsis thaliana, UniProt O49255 1-166).
T6 sequence: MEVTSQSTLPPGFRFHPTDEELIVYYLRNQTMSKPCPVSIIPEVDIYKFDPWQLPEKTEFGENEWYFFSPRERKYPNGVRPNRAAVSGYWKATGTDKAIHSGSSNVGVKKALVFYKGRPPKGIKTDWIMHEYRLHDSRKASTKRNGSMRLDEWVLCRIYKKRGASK
Summed up: as §1

For another test, the target named is T7, GST-NST2(1-184) (Arabidopsis thaliana, UniProt Q9M274 1-184).
T7 sequence: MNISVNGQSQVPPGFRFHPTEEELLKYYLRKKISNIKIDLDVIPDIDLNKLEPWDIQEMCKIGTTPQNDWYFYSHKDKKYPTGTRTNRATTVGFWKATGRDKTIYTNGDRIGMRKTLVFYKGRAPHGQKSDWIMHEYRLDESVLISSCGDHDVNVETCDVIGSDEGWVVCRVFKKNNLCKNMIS
The gist of the method:
as §1

The target in another test is T8, GST-SND1(1-203) (Arabidopsis thaliana, UniProt Q9LPI7 1-203).
T8 sequence: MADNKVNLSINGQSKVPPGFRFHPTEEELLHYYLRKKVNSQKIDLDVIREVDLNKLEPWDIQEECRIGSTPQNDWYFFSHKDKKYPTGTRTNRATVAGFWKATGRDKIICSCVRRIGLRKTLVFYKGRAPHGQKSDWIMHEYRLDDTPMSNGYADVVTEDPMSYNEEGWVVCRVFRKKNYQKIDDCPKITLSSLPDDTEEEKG
The gist of the method: as §1

Another test concerns the target T9, GST-VND3 NAC domain (Arabidopsis thaliana, UniProt Q9FH59 12-162).
T9 sequence: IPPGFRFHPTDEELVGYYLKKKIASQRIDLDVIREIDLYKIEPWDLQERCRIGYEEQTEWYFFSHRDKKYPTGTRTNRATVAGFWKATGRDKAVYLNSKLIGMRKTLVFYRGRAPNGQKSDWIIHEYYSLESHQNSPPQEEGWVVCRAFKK
Summed up: as §1

Another test deals with T10, GST-VND7 NAC domain (Arabidopsis thaliana, UniProt Q9C8W9 9-158).
T10 sequence: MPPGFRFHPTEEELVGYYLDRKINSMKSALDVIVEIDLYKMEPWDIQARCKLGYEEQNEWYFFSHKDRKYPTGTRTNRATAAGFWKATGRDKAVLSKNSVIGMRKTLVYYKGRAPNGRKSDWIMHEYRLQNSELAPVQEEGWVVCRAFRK
Summed up:
as §1

A further test concerns the target GST-NTL6(1-168) (Arabidopsis thaliana, UniProt Q9SCK6 1-168). Summed up:
as §1

Another test addresses T11, GST-NTL8 NAC domain (Arabidopsis thaliana, UniProt Q9XIN7 14-156).
T11 sequence: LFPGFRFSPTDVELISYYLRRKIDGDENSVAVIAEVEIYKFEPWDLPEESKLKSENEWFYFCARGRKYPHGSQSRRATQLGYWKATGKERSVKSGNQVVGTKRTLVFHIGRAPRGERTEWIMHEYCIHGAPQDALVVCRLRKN
The gist of the method: as §1

Chain of GST-NTL6(1-168) (Q9SCK6 1-168): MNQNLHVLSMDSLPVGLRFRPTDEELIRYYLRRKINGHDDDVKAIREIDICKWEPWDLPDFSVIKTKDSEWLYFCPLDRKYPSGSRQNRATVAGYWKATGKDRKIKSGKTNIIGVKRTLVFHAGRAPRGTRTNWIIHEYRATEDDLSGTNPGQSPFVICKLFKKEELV

ACGGAACA: the binding signal was 0.224 E-score in the test with GST-ANAC092(1-176); 0.418 E-score in the test with GST-ANAC019 NAC domain; 0.418 E-score in the test with GST-ANAC055(1-171); 0.304 E-score in the test with GST-ATAF1 NAC domain; 0.289 E-score in [1]; 0.336 E-score with GST-NAP(1-166). The binding signal was determined as 0.166 E-score with GST-NST2(1-184), 0.217 E-score with GST-SND1(1-203), 0.352 E-score in the test with GST-VND3 NAC domain and 0.409 E-score with GST-VND7 NAC domain.
Take ATTGCTTA: the binding signal in the test with GST-ANAC092(1-176) worked out at 0.273 E-score; with GST-NTL6(1-168), 0.423 E-score; in test [1] it was 0.319 E-score; with GST-NST2(1-184), 0.288 E-score; in the test with GST-NTL8 NAC domain it was 0.0937 E-score; with GST-SND1(1-203), 0.457 E-score. Moreover, the binding signal with GST-VND3 NAC domain is 0.16 E-score; with GST-VND7 NAC domain, 0.172 E-score.
Regarding CACGCTTC, the binding signal with GST-ANAC092(1-176) was 0.37 E-score; in the test with GST-ANAC019 NAC domain it was 0.184 E-score; with GST-ANAC055(1-171), 0.165 E-score; with GST-ATAF1 NAC domain it was 0.212 E-score; in test [1] it was 0.437 E-score; with GST-NAP(1-166), 0.109 E-score. For the same sequence, the binding signal in the test with GST-NST2(1-184) was 0.188 E-score; with GST-SND1(1-203) it was 0.232 E-score; in the test with GST-VND3 NAC domain, 0.111 E-score; in the test with GST-VND7 NAC domain, 0.127 E-score.
Regarding ACGTGTAC, the binding signal was 0.328 E-score in the test with GST-ANAC092(1-176); 0.309 E-score with GST-ANAC019 NAC domain; 0.286 E-score in the test with GST-ANAC055(1-171); 0.279 E-score with GST-ATAF1 NAC domain; 0.413 E-score in test [1]; 0.278 E-score with GST-NAP(1-166). Also, the binding signal was determined as 0.201 E-score with GST-NST2(1-184), 0.204 E-score with GST-SND1(1-203), 0.267 E-score with GST-VND3 NAC domain and 0.206 E-score with GST-VND7 NAC domain.
In the case of TACCTTAA, the binding signal was 0.193 E-score with GST-ANAC092(1-176); 0.42 E-score in the test with GST-NTL6(1-168); 0.0879 E-score with GST-ANAC055(1-171); 0.131 E-score with GST-ATAF1 NAC domain; 0.26 E-score in [1]; 0.149 E-score with GST-NST2(1-184). The binding signal came to 0.298 E-score in the test with GST-NTL8 NAC domain, 0.291 E-score with GST-SND1(1-203), 0.16 E-score with GST-VND3 NAC domain and 0.0949 E-score in the test with GST-VND7 NAC domain.
For GTTACGCA, the binding signal with GST-ANAC092(1-176) stood at 0.338 E-score; with GST-ANAC019 NAC domain, 0.301 E-score; in the test with GST-ANAC055(1-171) it was 0.189 E-score; in the test with GST-ATAF1 NAC domain, 0.2 E-score; in [1] it was 0.363 E-score; with GST-NAP(1-166), 0.263 E-score. Besides, the binding signal with GST-NST2(1-184) stood at 0.219 E-score; in the test with GST-SND1(1-203), 0.422 E-score; with GST-VND3 NAC domain, 0.317 E-score; with GST-VND7 NAC domain, 0.215 E-score.
